Source: PubChem BioAssay (NCATS)
Where “and” joins values, the source holds several entries; their conditions need not be identical. Identical values can stand only once. Records with an inconclusive call do not appear. Calls of active or inactive are those of the source. Unless noted, the call rests on the fitted dose curve; in most records, active means well fitted curve in the direction sought with a large enough effect; inconclusive means small, poorly fitted or top-dose-only effect, or another doubt; inactive means no such curve, though single readings can be large; an effect the other way counts as inactive or inconclusive.

Key:
[1] = qHTS assay for small molecule antagonists of peroxisome proliferator-activated receptor delta signaling (AID 588535; active means well fitted inhibition curve with a large enough effect in the signal ratio, with a control signal flat, not every such curve was filed as active; the % refers to the signal ratio;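 on max response: cells co-treated with a PPAR-delta agonist as stimulator during compound exposure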); conditions: HEK293T PPARd-UAS-bla, beta-lactamase FRET ratio, 18 h; 460 nm channel
Method in brief: (§1)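 Titrations were run on PPAR-delta-UAS-bla HEK293T cells in charcoal/dextran-stripped serum, incubated 18 h at 37 C. CCF4 fluorescence (460/530 nm) after 2 h RT; Hill equation yields IC50 and maximal response.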

[2] = molecular target: Peroxisome proliferator-activated receptor delta (Homo sapiens) (UniProt Q03181); assay: as above; conditions: HEK293T PPARd-UAS-bla, beta-lactamase FRET ratio, 18 h; series mostly up to 76.7 µM
Sequence of Peroxisome proliferator-activated receptor delta (Homo sapiens) (Q03181 whole entry, looked up): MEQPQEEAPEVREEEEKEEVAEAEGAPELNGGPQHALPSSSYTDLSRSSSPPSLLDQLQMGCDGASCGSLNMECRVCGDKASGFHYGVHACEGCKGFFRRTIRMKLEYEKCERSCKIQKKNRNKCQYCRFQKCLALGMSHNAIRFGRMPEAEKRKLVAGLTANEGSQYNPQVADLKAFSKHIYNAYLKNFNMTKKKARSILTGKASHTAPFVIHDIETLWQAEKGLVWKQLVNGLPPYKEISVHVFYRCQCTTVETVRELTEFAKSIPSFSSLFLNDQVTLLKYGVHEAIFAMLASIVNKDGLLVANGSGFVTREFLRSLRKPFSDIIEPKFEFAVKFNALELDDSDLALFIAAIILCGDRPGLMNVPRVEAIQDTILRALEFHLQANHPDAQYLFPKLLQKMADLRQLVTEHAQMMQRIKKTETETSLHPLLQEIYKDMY
Method in brief: as §1

[3] = molecular target: Vitamin D3 receptor (Homo sapiens) (UniProt P11473); assay: qHTS assay for small molecule antagonists of vitamin D receptor signaling (AID 588541; calls by dose curve;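 further: receptor activated by calcitriol during compound treatment; on the % scale 0 is the no-effect control and ±100 the full control effect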); conditions: HEK293T VDR-UAS-bla, beta-lactamase ratio, antagonist mode; series mostly up to 76.7 µM
Sequence of Vitamin D3 receptor (Homo sapiens) (P11473 whole entry, looked up): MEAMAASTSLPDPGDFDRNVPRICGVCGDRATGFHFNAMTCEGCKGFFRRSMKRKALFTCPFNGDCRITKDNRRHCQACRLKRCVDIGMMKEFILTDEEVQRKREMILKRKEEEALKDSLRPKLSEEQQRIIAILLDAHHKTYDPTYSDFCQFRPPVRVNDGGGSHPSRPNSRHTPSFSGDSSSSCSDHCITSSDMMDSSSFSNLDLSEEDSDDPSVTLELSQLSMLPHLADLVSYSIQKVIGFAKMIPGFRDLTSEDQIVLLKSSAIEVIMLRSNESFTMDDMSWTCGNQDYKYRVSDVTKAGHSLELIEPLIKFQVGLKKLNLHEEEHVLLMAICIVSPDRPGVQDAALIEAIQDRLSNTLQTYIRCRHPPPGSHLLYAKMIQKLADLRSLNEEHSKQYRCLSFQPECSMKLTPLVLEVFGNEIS
Method in brief: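 Antagonist-mode beta-lactamase reporter assay: HEK293T VDR-UAS-bla cells were exposed to titrated compound alongside 1-alpha,25-dihydroxyvitamin D3 at 3 nM final for 16 h. Values were normalized to the 50 nM agonist control and DMSO basal, with IC50 and efficacy from Hill equation fits.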

[4] = molecular target: Vitamin D3 receptor (Homo sapiens) (UniProt P11473); assay: qHTS assay for small molecule agonists of vitamin D receptor signaling (AID 588543; calls by dose curve;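 further: 0% = DMSO basal and 100% = reference agonist control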); conditions: HEK293T VDR-UAS-bla, beta-lactamase ratio, 16 h; series mostly up to 76.8 µM
Method in brief: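 Measured: β-lactamase reporter activity (CCF4, 405 nm excitation, 460/530 nm emission) in HEK293T VDR-UAS-bla cells after 16 h compound exposure at 37 °C. Normalization against 50 nM 1α,25-dihydroxyvitamin D3 and DMSO; Hill-fit EC50.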

[5] = qHTS assay for small molecule agonists of retinoid X receptor alpha signaling (AID 588544; calls by dose curve;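 on activation: 0% = DMSO basal wells and 100% = reference agonist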); conditions: HEK293T RXRa-UAS-bla, beta-lactamase reporter, 18 h; 530 nm emission
[6] = molecular target: Retinoic acid receptor RXR-alpha (Homo sapiens) (UniProt P19793); assay: as above; conditions: HEK293T RXRa-UAS-bla, beta-lactamase reporter, 18 h; series mostly up to 76.7 µM
Sequence of Retinoic acid receptor RXR-alpha (Homo sapiens) (P19793 whole entry, looked up): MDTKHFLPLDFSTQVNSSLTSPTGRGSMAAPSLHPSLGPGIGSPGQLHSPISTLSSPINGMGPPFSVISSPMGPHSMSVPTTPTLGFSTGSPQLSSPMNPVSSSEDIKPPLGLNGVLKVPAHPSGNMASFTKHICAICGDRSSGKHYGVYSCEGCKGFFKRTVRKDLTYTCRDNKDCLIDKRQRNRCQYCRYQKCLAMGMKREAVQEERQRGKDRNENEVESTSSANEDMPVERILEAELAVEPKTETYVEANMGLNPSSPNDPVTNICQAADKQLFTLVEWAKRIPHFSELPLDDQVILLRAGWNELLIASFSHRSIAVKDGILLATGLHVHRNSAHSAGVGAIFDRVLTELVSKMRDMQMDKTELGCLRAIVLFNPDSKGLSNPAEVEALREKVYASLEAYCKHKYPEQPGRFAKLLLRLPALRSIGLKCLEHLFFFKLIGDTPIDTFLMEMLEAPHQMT

[7] = molecular target: Thyroid hormone receptor beta (Homo sapiens) (UniProt P10828); assay: qHTS assay for small molecule agonists of thyroid hormone receptor beta signaling (AID 588545; calls by dose curve;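 further: 0% = DMSO only and 100% = 10 nM T3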); conditions: TR-UAS-bla GripTite HEK 293, beta-lactamase ratio, agonist mode, 18 h, percent of T3 response, DMSO as zero; series mostly up to 76.7 µM
Sequence of Thyroid hormone receptor beta (Homo sapiens) (P10828 whole entry, looked up): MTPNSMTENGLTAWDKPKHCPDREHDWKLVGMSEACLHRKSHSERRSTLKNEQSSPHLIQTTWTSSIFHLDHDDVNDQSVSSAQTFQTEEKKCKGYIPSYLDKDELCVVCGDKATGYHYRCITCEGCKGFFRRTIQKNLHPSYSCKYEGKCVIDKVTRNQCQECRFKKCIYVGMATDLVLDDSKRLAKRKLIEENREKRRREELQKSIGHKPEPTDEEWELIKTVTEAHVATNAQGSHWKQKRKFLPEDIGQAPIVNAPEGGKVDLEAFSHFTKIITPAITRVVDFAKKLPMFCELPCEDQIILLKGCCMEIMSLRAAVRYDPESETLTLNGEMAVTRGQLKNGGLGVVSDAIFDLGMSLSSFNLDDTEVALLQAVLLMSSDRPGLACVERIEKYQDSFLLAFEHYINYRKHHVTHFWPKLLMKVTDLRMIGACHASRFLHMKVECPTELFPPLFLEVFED
Method in brief: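 Beta-lactamase reporter activity under TR response element control is measured in HEK 293 cells after 18 hrs compound exposure. Signal is ratiometric CCF4 fluorescence, 460/530 nm.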

[8] = molecular target: Voltage-gated inwardly rectifying potassium channel KCNH2 (Homo sapiens) (UniProt Q12809); assay: qHTS Assay for Small Molecule Inhibitors of the Human hERG Channel Activity (AID 588834); conditions: U2OS BacMam hERG, FluxOR thallium flux fluorescence; series mostly up to 46.1 µM;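 further: top concentration of the series differs between compounds; on the % scale 0 is the no-effect control and ±100 the full control effect; lower thallium flux fluorescence means stronger hERG block; nearly all actives have a fitted effect of over 50% in size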
Sequence of Voltage-gated inwardly rectifying potassium channel KCNH2 (Homo sapiens) (Q12809 whole entry, looked up): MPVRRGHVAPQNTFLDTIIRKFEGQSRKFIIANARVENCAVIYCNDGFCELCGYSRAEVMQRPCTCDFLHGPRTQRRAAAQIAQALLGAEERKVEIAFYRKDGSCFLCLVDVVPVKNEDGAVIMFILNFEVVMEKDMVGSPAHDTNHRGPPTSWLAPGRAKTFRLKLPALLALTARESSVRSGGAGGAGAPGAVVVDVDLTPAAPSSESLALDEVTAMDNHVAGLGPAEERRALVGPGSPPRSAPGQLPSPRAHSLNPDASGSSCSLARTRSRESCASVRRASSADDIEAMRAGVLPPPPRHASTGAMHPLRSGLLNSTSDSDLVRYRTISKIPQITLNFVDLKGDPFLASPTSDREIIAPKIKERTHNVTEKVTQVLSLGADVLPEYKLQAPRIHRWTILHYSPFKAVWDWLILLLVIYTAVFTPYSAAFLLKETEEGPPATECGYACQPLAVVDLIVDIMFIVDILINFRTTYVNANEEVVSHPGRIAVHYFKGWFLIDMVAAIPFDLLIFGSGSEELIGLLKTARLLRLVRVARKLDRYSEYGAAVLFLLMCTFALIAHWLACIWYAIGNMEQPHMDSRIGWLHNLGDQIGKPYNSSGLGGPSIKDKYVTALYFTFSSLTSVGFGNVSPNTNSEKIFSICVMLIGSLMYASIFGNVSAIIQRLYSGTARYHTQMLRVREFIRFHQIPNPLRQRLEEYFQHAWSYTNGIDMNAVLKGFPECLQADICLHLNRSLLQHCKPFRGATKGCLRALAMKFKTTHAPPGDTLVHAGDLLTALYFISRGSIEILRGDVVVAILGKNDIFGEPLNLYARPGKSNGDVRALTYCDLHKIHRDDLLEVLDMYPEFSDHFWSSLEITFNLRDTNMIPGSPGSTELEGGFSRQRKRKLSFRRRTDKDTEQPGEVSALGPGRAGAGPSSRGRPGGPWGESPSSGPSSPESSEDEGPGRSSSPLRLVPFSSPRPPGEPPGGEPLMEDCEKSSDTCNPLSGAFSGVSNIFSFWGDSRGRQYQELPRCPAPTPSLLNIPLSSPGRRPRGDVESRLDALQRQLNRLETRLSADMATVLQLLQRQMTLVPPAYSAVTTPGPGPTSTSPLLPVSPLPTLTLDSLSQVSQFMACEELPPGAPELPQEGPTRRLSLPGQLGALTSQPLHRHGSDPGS
Method in brief: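 Homogeneous FluxOR thallium flux assay using hERG-expressing U2OS cells (BacMam). Compound treatment about 10 minutes preceded stimulation; reduced fluorescence taken as channel block.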

[9] = qHTS assay for small molecule agonists of the antioxidant response element (ARE) signaling pathway (AID 651741; active means well fitted activation curve with a large enough effect in the signal ratio; the % refers to the signal ratio; further: potency means the concentration at half of the fitted maximal effect); conditions: HepG2 ARE-bla reporter, beta-lactamase FRET ratio, 16 h
Method in brief: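 Beta-lactamase reporter under ARE control in HepG2 cells, 2,000 per well, was induced by 16 h compound treatment at 37 C. Read-out was fluorescence from LiveBLAzer B/G FRET substrate after 2 h at room temperature.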

[10] = qHTS assay for small molecule activators of the p53 signaling pathway (AID 651743; active means well fitted activation curve with a large enough effect in the signal ratio, not every such curve was filed as active; the % refers to the signal ratio; further: potency means the concentration at half of the fitted maximal effect); conditions: HCT-116 p53RE-bla, beta-lactamase FRET ratio, 16 h; activation: stronger effect = higher value
Method in brief: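 After 16 hours compound treatment at 37 C, HCT-116 cells stably expressing p53RE-driven beta-lactamase were loaded with LiveBLAzer B/G FRET substrate for 2 hours at room temperature. Fluorescence intensity served as the p53 activation read-out.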

[11] = qHTS assay for small molecule activators of the nuclear factor-kappa B (NF-kB) signaling pathway (AID 651749; active means well fitted activation curve with a large enough effect in the signal ratio; the % refers to the signal ratio; further: % of control where 0% means no effect); conditions: NF-kB-bla ME-180 cells, beta-lactamase FRET ratio, 16 h; stronger effect = higher value
Method in brief: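 Activation measured after 16 hr compound treatment at 37C, 5% CO2, of 2,000 ME-180 cells/well stably expressing an NF-kB response element–driven beta-lactamase reporter, via FRET-disruption fluorescence.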

[12] = qHTS assay for small molecule disruptors of the mitochondrial membrane potential - 1 hr assay (AID 651754; calls by dose curve; further: potency means the concentration at half of the fitted maximal effect; nearly all actives have a fitted effect of over 35% in size); conditions: series mostly up to 92.2 µM
Method in brief: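 Mitochondrial potential in living HepG2 cells after 1 hr compound treatment at 37C was read with Mito-MPS dye added for a further 30 min. Red aggregate and green monomer fluorescence were measured; loss of potential leaves dye as cytoplasmic monomers.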

[13] = molecular target: Tumor necrosis factor (Homo sapiens) (UniProt P01375); assay: qHTS assay to identify small molecules that stimulate Tumor Necrosis Factor-alpha (TNF-alpha) secretion (AID 651757; active means well fitted curve in the direction sought with a large enough effect in the signal ratio; the % refers to the signal ratio; further: 0% is about no effect); conditions: Human cells, HTRF 665/615 ratio; series mostly up to 92.2 µM
Sequence of Tumor necrosis factor (Homo sapiens) (P01375 whole entry, looked up): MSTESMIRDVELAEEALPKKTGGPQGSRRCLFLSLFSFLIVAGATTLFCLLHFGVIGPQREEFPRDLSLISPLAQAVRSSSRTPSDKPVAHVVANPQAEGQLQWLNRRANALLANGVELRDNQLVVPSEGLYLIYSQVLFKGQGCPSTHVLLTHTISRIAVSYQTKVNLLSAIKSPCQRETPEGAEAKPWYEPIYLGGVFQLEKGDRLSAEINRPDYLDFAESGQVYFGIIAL
Method in brief: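 Secreted TNF-alpha quantified by TR-FRET sandwich of two labeled anti-TNF-alpha antibodies, incubated 3 hr at room temperature. Preceded by 17 hr, 37 C compound treatment of THP-1 cells at 3000 cells/well.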

[14] = qHTS assay to identify small molecules that stimulate interleukin-8 (IL-8) secretion (AID 651758; active means well fitted activation curve with a large enough effect in the signal ratio; the % refers to the signal ratio; further: 0% is about no effect); conditions: HTRF ratio (665/615); series mostly up to 92.2 µM
Method in brief: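 Secreted IL-8 measured homogeneously by TR-FRET (two labelled anti-IL-8 antibodies, 1-3 h at room temperature) after a 16 h, 37 C compound treatment of THP-1 cells at 2000 cells/well.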

[15] = molecular target: Peroxisome proliferator-activated receptor alpha (Homo sapiens) (UniProt Q07869); assay: qHTS assay for small molecule agonists of the peroxisome proliferator-activated receptor alpha (PPARalpha) signaling pathway (AID 651778); conditions: PathHunter PPARalpha complementation, chemiluminescence, 6 h; stronger effect = higher value; further: % of control where 0% means no effect
Sequence of Peroxisome proliferator-activated receptor alpha (Homo sapiens) (Q07869 whole entry, looked up): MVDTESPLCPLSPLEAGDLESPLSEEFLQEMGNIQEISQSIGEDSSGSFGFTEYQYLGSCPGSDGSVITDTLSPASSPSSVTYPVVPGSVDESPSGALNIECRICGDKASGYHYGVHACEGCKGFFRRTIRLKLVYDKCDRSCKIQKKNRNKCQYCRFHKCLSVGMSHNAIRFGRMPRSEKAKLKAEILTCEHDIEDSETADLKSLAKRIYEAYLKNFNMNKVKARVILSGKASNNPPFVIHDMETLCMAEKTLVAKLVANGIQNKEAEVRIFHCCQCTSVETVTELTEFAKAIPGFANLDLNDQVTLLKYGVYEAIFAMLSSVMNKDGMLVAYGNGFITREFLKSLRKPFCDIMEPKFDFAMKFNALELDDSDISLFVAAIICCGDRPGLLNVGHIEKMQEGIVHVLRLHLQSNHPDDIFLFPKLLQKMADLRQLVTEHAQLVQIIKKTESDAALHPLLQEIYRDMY
Method in brief: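 Chemiluminescence from complemented enzyme reported PPARalpha activation in cells after 6 hr of compound treatment at 37 C. The detection reagent was incubated for 60 min at room temperature, and compounds were scored as agonists.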

[16] = qHTS assay for small molecule agonists of the antioxidant response element (ARE) signaling pathway measured by Nrf2-dependant transcriptional activity (AID 720636; active means well fitted curve in the direction sought with a large enough effect in the repeat runs; an effect the other way counts as inactive or inconclusive;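 further: HepG2 cells with an ARE-driven luciferase reporter; % of control where 0% means no effect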); conditions: ARE-luc HepG2, Nrf2 luciferase reporter, 16 h; series mostly up to 92.4 µM
Method in brief: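 We exposed ARE-luc HepG2 cells, seeded in assay medium with 1% dialyzed FBS and allowed 6 hr to adhere, to test compounds overnight (16 hr, 37 C) before measuring luciferase with ONE-Glo.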

[17] = qHTS assay for small molecule antagonists of the retinoid-related orphan receptor gamma (ROR-gamma) signaling pathway - cell viability counter screen (AID 720652; active means well fitted curve in the direction sought with a large enough effect in the repeat runs; an effect the other way counts as inactive or inconclusive;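 further: CHO reporter cells with doxycycline-induced ROR-gamma expression; compound exposure lasted 16 hr before ATP read; on the % scale 0 is the no-effect control and ±100 the full control effect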); conditions: RORgamma reporter cell line viability counter screen; series mostly up to 92.2 µM
Method in brief: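 Cytotoxicity counter screen: intracellular ATP (CellTiter-Glo luminescence) measured in the doxycycline-induced CHO RORE-luciferase reporter line after 16 hr compound exposure at 37 C, 5% CO2.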

[18] = qHTS assay for small molecule agonists of the antioxidant response element (ARE) signaling pathway measured by Nrf2-dependant transcriptional activity - cell viability counter screen (AID 720653; active means well fitted curve in the direction sought with a large enough effect in the repeat runs; an effect the other way counts as inactive or inconclusive; further: on the % scale 0 is the no-effect control and ±100 the full control effect); conditions: ARE-bla HepG2 viability, CellTiter-Glo ATP luminescence, 16 h; stronger effect = lower value
Method in brief: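 Cytotoxicity counter screen: intracellular ATP quantified by CellTiter-Glo luminescence in the same ARE-bla HepG2 plates, after 16 h compound exposure and a 2 h beta-lactamase substrate step.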

[19] = qHTS assay for cell viability of HEK293 cells (AID 743288); conditions: ATP luminescence (CellTiter-Glo), 18 h, stronger effect = lower value; further: on the % scale 0 is the no-effect control and ±100 the full control effect; nearly all actives have a fitted effect of over 50% in size
Method in brief: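 HEK293, 18 h, 37 C, ATP luminescence. Cells at 2,000/well were allowed at least 5 h to settle before dosing; CellTiter-Glo developed 30 min at RT.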

[20] = qHTS assay for cell viability of the p53RE-bla HCT-116 cell line (AID 743292); conditions: p53RE-bla HCT-116 viability, ATP luminescence, 16 h; series mostly up to 95 µM; further: potency means the concentration at half of the fitted maximal effect; nearly all actives have a fitted effect of over 55% in size
Method in brief: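 In this qHTS counter-screen, metabolically competent p53RE-bla HCT-116 cells were counted via their ATP content. Compounds were applied for 16 h at 37 C and luciferase-coupled luminescence was measured.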

[21] = Counterscreen qHTS for small molecule stabilizers of the endoplasmic reticulum resident proteome: GLuc-NoTag assay (AID 1508627); conditions: Gaussia luciferase NoTag secretion counterscreen, luminescence, thapsigargin 100 nM for final 4 h; series mostly up to 76.4 µM;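 further: 0% = thapsigargin alone and -100% = DMSO vehicle control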
Method in brief: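 Counterscreen line: SH-SY5Y-GLuc-NoTag cells, treated with compound 19 hr before a 4 hr, 100 nM thapsigargin calcium depletion. Secreted Gaussia luciferase in the medium was measured by luminescence after coelenterazine was added (0.07x final), with cells unlysed.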

[22] = Confirmatory qHTS for small molecule stabilizers of the endoplasmic reticulum resident proteome: Secreted ER Calcium Modulated Protein (SERCaMP) assay (AID 1508628); conditions: SERCaMP secreted luciferase ER calcium/proteostasis reporter; series mostly up to 76.3 µM; further: on the % scale 0 is the no-effect control and ±100 the full control effect; nearly all actives have a fitted effect of over 40% in size
Method in brief: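 Reporter secretion upon ER calcium depletion (100 nM thapsigargin, 4 h, 37C) is measured as medium luminescence with coelenterazine, after 16 h compound pretreatment of SH-SY5Y-GLuc-SERCaMP cells; primary at three concentrations up to 38.3 uM, follow-up at 11 (up to 76.6 uM).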

[23] = Cell Viability qHTS for small molecule stabilizers of the endoplasmic reticulum resident proteome (AID 1508629); conditions: cell viability counter-screen, 100 nM thapsigargin for final 4 h;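 further: human SH-SY5Y neuroblastoma cells carrying the GLuc-SERCaMP reporter; compound exposure about 46 h in total before the viability read; on the % scale 0 is the no-effect control and ±100 the full control effect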
[24] = molecular target: Nuclear receptor subfamily 1 group I member 2 (Rattus norvegicus) (UniProt Q9R1A7); assay: qHTS assay for small molecule activators of the rat pregnane X receptor (rPXR) signaling pathway (AID 651751; call rule not given here; further: 0% is about no effect); conditions: rPXR reporter cells, luciferase (One-Glo), 24 h
Sequence of Nuclear receptor subfamily 1 group I member 2 (Rattus norvegicus) (Q9R1A7 whole entry, looked up): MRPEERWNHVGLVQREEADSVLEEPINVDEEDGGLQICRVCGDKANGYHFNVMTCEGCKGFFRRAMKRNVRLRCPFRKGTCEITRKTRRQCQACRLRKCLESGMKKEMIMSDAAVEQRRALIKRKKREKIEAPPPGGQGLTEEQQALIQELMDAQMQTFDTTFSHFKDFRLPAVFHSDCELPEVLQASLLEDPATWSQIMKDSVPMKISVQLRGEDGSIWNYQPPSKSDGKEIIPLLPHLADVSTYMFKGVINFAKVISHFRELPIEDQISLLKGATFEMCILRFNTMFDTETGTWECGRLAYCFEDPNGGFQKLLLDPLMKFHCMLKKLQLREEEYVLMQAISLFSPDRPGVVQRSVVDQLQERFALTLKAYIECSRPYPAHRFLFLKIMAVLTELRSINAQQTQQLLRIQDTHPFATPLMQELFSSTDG

CC(C)(c1cc(Br)c(O)c(Br)c1)c1cc(Br)c(O)c(Br)c1
active: Potency [9] 29.8 µM and 23.7 µM and 48.6 µM | Potency [10] 28.2 µM | Potency [12] 18.8 µM | Potency [20] 44.7 µM
4.03% and -9.48% and 2.35%: max response [5]
inactive: outcome [2] | outcome [3] | outcome [4] | outcome [6] | outcome [7] | Potency [8] | activation [11] 2.39% and 3.54% and 2.16% | Potency [13] | outcome [14] | max response [15] -7.23% and -3.95% and -1.86% | outcome [16] | outcome [17] | max response [18] 4.4% and -1.06% and -0.187% | max response [19] 5.04% and -1.46% and -3.35% | Potency [21] | Potency [22] | max response [23] 18.1% and 32.8% and -0.114% | max response [24] 4.59% and 7.9% and 1.02%
-3.55% and -29% and 5.87%: max response [1]
